In paper PMC10954555:

molecular target: RNA polymerase-associated protein LEO1 (UniProt Q8WVC0); test: other; cross-linking mass spectrometry; other

Listed as a hit, yes:
RNA polymerase II-associated factor 1 homolog, Q8N7H5
Parafibromin, Q6P1J9
RNA polymerase-associated protein CTR9 homolog, Q6PD62
